Laboratory results taken from PubChem BioAssay (EPA / NIEHS).
Results filed as inconclusive are left out. Calls of active or inactive are those of the source. Rule for the calls, unless noted: active = hit-call score of the fitted dose curve at least 0.9, where 1 is the maximum; inconclusive = response in the unintended direction; inactive = score below 0.9.

Columns and labels:
[1] = TOX21_p53_BLA_p2_viability: Viability Assessment in the Tox21 HCT-116 p53 Agonism Beta-lactamase Assay, Phase 2 (AID 2283591);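 note: compound exposure lasted 16 h at 37 °C; actives lower the ATP signal meaning cytotoxicity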
Procedure, shortened: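 HCT116 p53-bla cells, 4000/well, dosed after 5 h plating (217-fold dilution of DMSO stocks) and incubated 16 h at 37C. Viability taken as cellular ATP by CellTiter-Glo luminescence after 30 min RT; signal loss marks cytotoxicity.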

[2] = target: Cellular tumor antigen p53 (Homo sapiens) (UniProt P04637); assay: TOX21_p53_BLA_p2_ratio: Tox21 HCT-116 p53 Agonism Beta-lactamase Assay, Ratio, Phase 2 (AID 2283592)
Procedure, shortened: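 Cleaved-to-uncleaved substrate ratio (460 vs 530 nm) measured in HCT116 cells with an inducible beta-lactamase reporter linked to p53 activity. Compounds incubated 16 h at 37C before 2 h room-temperature CCF4-AM loading.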

[3] = TOX21_p53_BLA_p3_viability: Viability Assessment in the Tox21 HCT-116 p53 Agonism Beta-lactamase Assay, Phase 3 (AID 2283593);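 note: cells exposed to compound for 16 h before reading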
Procedure, shortened: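 HCT116 cells, 4000/well, dosed 5 h after plating by pin transfer (217-fold dilution from DMSO stock) and incubated 16 h at 37C, 5% CO2. Viability read as ATP luminescence with CellTiter-Glo after 30 min at room temperature.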

[4] = target: Cellular tumor antigen p53 (Homo sapiens) (UniProt P04637); assay: TOX21_p53_BLA_p3_ratio: Tox21 HCT-116 p53 Agonism Beta-lactamase Assay, Ratio, Phase 3 (AID 2283596)
Procedure, shortened: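 Cells were seeded at 4000/well, rested 5 h at 37C, then dosed with DMSO compound solutions (217-fold dilution) for 16 h. CCF4-AM substrate was loaded for 2 h at room temperature, and the 460/530 nm emission ratio was fitted for gain of signal versus DMSO.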

[5] = TOX21_p53_BLA_p4_viability: Viability Assessment in the Tox21 HCT-116 p53 Agonism Beta-lactamase Assay, Phase 4 (AID 2283597);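 note: hits lower the luminescence signal meaning cytotoxicity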
Procedure, shortened: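 Viability is taken as cellular ATP: after 16 h compound exposure of HCT116 cells and a 2 h room-temperature CCF4-AM substrate step, CellTiter-Glo reagent is added and luminescence is measured 30 min later.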

[6] = target: Cellular tumor antigen p53 (Homo sapiens) (UniProt P04637); assay: TOX21_p53_BLA_p5_ratio: Tox21 HCT-116 p53 Agonism Beta-lactamase Assay, Ratio, Phase 5 (AID 2283599)
Procedure, shortened: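 HCT-116 p53-bla cells (4000/well) plated 5 h, dosed with compound (217-fold DMSO dilution) for 16 h at 37 C; CCF4-AM substrate 2 h at room temperature. Activity is the 460/530 nm emission ratio (405 nm excitation), fitted in gain-of-signal direction versus DMSO.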

[7] = TOX21_p53_BLA_p5_viability: Viability Assessment in the Tox21 HCT-116 p53 Agonism Beta-lactamase Assay, Phase 5 (AID 2283600)
Procedure, shortened: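 Viability is taken from cellular ATP content, measured by luciferase luminescence in the same wells after the beta-lactamase ratio read. Cells are seeded at 4000 per well and exposed to DMSO-dissolved compounds, diluted 217-fold, for 16 h.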

[8] = target: Cellular tumor antigen p53 (Homo sapiens) (UniProt P04637); assay: TOX21_p53_BLA_p4_ratio: Tox21 HCT-116 p53 Agonism Beta-lactamase Assay, Ratio, Phase 4 (AID 2283601)
Procedure, shortened: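 HCT-116 p53 beta-lactamase reporter cells (4000/well) preincubated 5 h, then compound (217-fold dilution of DMSO stock) for 16 h at 37C. CCF4-AM substrate added 2 h at room temperature; 460/530 nm emission ratio fitted upward versus DMSO.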

[9] = target: THRB (gene 7068) (UniProt P10828); assay: TOX21_TRB_BLA_Antagonist_Followup_ratio: Tox21 Thyroid Hormone Receptor beta Antagonism Beta-lactamase (BLA) Follow-Up Assay, Ratio (AID 2283958)
Procedure, shortened: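 Using charcoal-stripped 2% FBS medium, human TRβ-LBD/GAL4 reporter HEK293T cells received test compounds for 18 h. The endpoint is the cleaved-to-uncleaved substrate ratio (460/530 nm).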

[10] = TOX21_TRB_BLA_Antagonist_Followup_viability: Viability Assessment in the Tox21 Thyroid Hormone Receptor beta Antagonism Beta-lactamase (BLA) Follow-Up Assay (AID 2283961)
Procedure, shortened: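 Cytotoxicity is measured in parallel with the antagonist-mode TRβ beta-lactamase screen, using ATP-coupled luciferase luminescence. Engineered HEK293T cells are treated for 18 h with 11-point compound series in triplicate.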

[11] = target: THRB (gene 7068) (UniProt P10828); assay: TOX21_TRB_COA_Antagonist_Followup_ratio: Tox21 Thyroid Hormone Receptor beta Antagonism through Coactivator Recruitment Follow-Up Assay, Ratio (AID 2283967)
Procedure, shortened: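 GST-TRb LBD 5.0 nM + 0.10% BSA, compound added; fluorescein-SRC-2 peptide 200 nM, Tb-anti-GST Ab 2 nM. TR-FRET, ex 340 / em 520:495 ratio. Norm: DMSO 0%, T3 100%.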

[12] = target: Retinoic acid receptor RXR-alpha (Homo sapiens) (UniProt P19793); assay: TOX21_TR_RXR_BLA_Antagonist_Followup_ratio: Tox21 Thyroid Hormone Receptor beta Retinoid X Receptor alpha (RXRa) Antagonism Beta-lactamase (BLA) Follow-Up Assay, Ratio (AID 2283972)
Procedure, shortened: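 Antagonist mode used GAL4 UAS-driven beta-lactamase in HEK293T cells expressing RXRa, treated for 16 h with compound concentration series. Activity was taken from the blue/green (460:530 nm) ratio of cleaved to uncleaved substrate.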

[13] = TOX21_TR_RXR_BLA_Antagonist_Followup_viability: Viability Assessment in the Tox21 Thyroid Hormone Receptor beta Retinoid X Receptor alpha (RXRa) Antagonism Beta-lactamase (BLA) Follow-Up Assay (AID 2283979)
Procedure, shortened: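 RXRa-bla HEK293T cells (2,500/well, phenol red-free DMEM, 2% charcoal-stripped FBS) were attached 5 h, then exposed to compounds at 11 concentrations in triplicate for 16 h at 37C. Viability measured by CellTiter-Glo ATP luminescence, bidirectional fitting versus DMSO.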

[14] = target: PGR (gene 5241) (UniProt P06401); assay: TOX21_PR_BLA_Followup_Antagonist_ratio: Tox21 HEK293 Progesterone Receptor (PR) Antagonism Beta-lactamase Follow-Up Assay, Ratio (AID 2283934);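 note: PR-UAS-bla HEK293T cells stimulated with 1 nM R5020 agonist for 16 hr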
Procedure, shortened: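 Measured in PR-UAS-bla HEK293T cells co-treated with compound and 1 nM promegestone for 16 hr; beta-lactamase ratio read after 2 h FRET substrate loading, with parallel CellTiter-Glo cytotoxicity.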

[15] = TOX21_PR_BLA_Followup_Agonist_viability: Viability Assessment in the Tox21 HEK293 Progesterone Receptor (PR) Agonism Beta-lactamase Follow-Up Assay (AID 2283935);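 note: signal loss means lower viability so actives are cytotoxic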
Procedure, shortened: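 Viability is read as CellTiter-Glo luminescence, where loss of signal indicates cytotoxicity. The cells are PR-UAS-bla HEK293T given compounds for 16 hr at 37C and 5% CO2, in the same wells used for the bla readout.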

[16] = TOX21_PR_BLA_Followup_Antagonist_viability: Viability Assessment in the Tox21 HEK293 Progesterone Receptor (PR) Antagonism Beta-lactamase Follow-Up Assay (AID 2283936);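 note: cells exposed to compound with R5020 agonist for 16 h; hits lower the luminescence signal meaning cytotoxicity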
Procedure, shortened: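 PR-UAS-bla HEK293T cells in medium with 2% charcoal-stripped FBS were treated with compounds plus R5020 for 16 hr at 37C. After the beta-lactamase read, CellTiter-Glo was added to the same wells and luminescence read after 30 min at room temperature.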

[17] = target: PGR (gene 5241) (UniProt P06401); assay: TOX21_PR_LUC_Followup_Antagonist: Tox21 HEK293 Progesterone Receptor (PR) Antagonism Luciferase Follow-Up Assay (AID 2283938);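 note: curve fitted upward as signal gain over DMSO baseline despite antagonist label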
Procedure, shortened: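 A follow-up to the PR bla screen using HEK293-PR-A-luc cells, multiplexed with cell viability to flag cytotoxicity. Reporter luminescence after 16 h compound exposure was analysed relative to DMSO.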

[18] = TOX21_PR_LUC_Followup_Antagonist_viability: Viability Assessment in the Tox21 HEK293 Progesterone Receptor (PR) Antagonism Luciferase Follow-Up Assay (AID 2283940)
Procedure, shortened: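 Loss of CellTiter-Glo ATP signal indicates cytotoxicity in HEK293-PR-A-luc cells grown in 10% charcoal-stripped FBS medium, seeded 3,000 per well and incubated 16 h with compound at 37C.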

[19] = CCTE_Harrill_HTTr_Viability_MCF7: CCTE's 6-hour Cell Viability Assessment for the High-Throughput Transcriptomics (HTTr) Platform, in MCF-7 cells cultured in DMEM + 10% fetal bovine serum, Harrill Lab (AID 2284010; active = hit-call score of the fitted dose curve at least 0.9, where 1 is the maximum; inactive = score below 0.9)
Procedure, shortened: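 Eight-point concentration series, six-hour exposure. Propidium iodide exclusion imaged to assess membrane integrity as a cytotoxicity readout; bidirectional fitting was done with DMSO as negative control and activity baseline.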

[20] = CCTE_Harrill_HTTr_Apoptosis_MCF7: CCTE's 6-hour Apoptosis Assessment for the High-Throughput Transcriptomics (HTTr) Platform, in MCF-7 cells cultured in DMEM + 10% fetal bovine serum, Harrill Lab (AID 2284011; active = hit-call score of the fitted dose curve at least 0.9, where 1 is the maximum; inactive = score below 0.9)
Procedure, shortened: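 Cells are dosed with test chemicals at eight concentrations and imaged 6 hours later for caspase-3/7 activity using a green fluorogenic detection reagent. Activity is fitted in both directions against DMSO controls.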

Measured: AC50

Sequence of Cellular tumor antigen p53 (Homo sapiens) (P04637 whole entry, looked up): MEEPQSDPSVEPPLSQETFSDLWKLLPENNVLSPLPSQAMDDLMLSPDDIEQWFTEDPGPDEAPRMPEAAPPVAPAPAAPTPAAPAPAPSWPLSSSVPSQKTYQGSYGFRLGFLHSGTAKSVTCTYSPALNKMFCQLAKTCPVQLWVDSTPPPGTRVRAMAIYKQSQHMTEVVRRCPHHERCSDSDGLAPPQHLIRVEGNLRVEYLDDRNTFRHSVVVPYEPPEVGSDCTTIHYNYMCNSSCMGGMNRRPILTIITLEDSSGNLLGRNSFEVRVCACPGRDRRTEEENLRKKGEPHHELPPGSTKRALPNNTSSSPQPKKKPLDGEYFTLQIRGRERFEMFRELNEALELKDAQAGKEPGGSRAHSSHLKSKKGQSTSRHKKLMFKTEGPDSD
Sequence of PGR (gene 5241) (P06401 whole entry, looked up): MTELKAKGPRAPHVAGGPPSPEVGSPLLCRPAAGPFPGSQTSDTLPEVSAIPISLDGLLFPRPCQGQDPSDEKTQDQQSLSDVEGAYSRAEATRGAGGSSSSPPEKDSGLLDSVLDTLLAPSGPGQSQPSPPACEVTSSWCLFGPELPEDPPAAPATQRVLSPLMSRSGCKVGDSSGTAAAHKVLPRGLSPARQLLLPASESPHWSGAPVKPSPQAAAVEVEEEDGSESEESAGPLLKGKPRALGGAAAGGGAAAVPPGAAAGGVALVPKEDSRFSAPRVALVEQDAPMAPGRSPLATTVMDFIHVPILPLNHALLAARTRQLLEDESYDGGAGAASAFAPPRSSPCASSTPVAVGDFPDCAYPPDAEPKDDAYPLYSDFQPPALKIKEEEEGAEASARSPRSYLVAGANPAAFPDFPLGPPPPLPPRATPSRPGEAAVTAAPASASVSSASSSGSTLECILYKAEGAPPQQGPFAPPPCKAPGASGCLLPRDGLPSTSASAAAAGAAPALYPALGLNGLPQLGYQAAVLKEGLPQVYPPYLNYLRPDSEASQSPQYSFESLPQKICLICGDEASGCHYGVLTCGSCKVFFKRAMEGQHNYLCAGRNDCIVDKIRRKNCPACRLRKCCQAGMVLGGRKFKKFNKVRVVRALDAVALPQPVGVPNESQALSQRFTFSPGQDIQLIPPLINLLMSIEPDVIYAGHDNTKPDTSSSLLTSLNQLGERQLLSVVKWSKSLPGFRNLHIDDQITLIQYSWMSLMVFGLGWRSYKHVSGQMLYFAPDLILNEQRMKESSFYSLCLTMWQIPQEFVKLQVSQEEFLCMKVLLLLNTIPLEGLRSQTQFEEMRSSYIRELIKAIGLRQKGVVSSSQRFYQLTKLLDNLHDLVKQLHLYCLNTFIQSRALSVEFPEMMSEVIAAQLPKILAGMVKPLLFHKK
Sequence of THRB (gene 7068) (P10828 whole entry, looked up, the tested form may be a part): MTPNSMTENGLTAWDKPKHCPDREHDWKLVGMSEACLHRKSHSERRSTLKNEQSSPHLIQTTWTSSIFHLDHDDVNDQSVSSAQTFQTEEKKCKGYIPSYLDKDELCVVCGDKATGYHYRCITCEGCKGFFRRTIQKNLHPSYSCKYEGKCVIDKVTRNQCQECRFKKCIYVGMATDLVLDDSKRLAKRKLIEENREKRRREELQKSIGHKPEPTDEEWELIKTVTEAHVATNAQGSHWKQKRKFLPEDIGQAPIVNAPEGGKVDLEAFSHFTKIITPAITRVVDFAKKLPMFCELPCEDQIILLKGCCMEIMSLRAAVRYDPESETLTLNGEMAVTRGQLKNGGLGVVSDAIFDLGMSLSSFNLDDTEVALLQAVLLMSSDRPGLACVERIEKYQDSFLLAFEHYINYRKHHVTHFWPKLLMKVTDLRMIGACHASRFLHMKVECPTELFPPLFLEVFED
Sequence of Retinoic acid receptor RXR-alpha (Homo sapiens) (P19793 whole entry, looked up, the tested form may be a part): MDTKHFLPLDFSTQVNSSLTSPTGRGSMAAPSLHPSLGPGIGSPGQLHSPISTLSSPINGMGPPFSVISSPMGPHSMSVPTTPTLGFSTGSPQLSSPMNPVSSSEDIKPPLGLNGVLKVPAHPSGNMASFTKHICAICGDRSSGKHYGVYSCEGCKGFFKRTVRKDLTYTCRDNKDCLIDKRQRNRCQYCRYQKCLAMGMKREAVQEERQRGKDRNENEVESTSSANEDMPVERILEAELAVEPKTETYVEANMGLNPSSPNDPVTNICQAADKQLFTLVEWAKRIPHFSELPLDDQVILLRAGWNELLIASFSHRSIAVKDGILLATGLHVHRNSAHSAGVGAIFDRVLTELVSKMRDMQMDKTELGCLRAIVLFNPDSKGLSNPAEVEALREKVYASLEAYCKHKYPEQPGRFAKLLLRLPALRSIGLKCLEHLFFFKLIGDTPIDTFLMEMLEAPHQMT

Cc1nc2ccccc2n1Cc1ccc(Cl)cc1
inactive: [1] | [2] | [3] | [4] | [5] | [6] | [7] | [8] | [9] | [10] | [11] | [12] | [13]

O=C(Nc1ccc(Cl)c(Cl)c1)C1CC1
inactive: [1] | [2] | [3] | [4] | [5] | [6] | [7] | [8] | [14] | [15] | [16] | [17] | [18]

Cc1ccc(/C=N/n2c(-c3ccccc3)csc2=S)cc1
active: [14] 23 µM
inactive: [1] | [2] | [3] | [4] | [5] | [6] | [7] | [8] | [15] | [16] | [17] | [18]

NC(=O)n1c(O)c(C(=O)c2cccs2)c2cc(Cl)ccc21
active: [2] 26.9 µM | [4] 20.4 µM | [6] 34.4 µM | [17] 17.3 µM
inactive: [1] | [3] | [5] | [7] | [8] | [14] | [15] | [16] | [18]

O=C(c1cc2ccccc2o1)N1CCN(Cc2ccccc2)CC1
inactive: [1] | [2] | [3] | [4] | [5] | [6] | [7] | [8]

Cc1c(N(C)CS(=O)(=O)O)c(=O)n(-c2ccccc2)n1C
inactive: [1] | [2] | [3] | [4] | [5] | [6] | [7] | [8] | [19] | [20]

Nc1nc(Cl)nc2c1ncn2[C@@H]1O[C@H](CO)[C@@H](O)[C@@H]1F
inactive: [1] | [3] | [5] | [7]
active: [2] 0.119 µM | [4] 0.117 µM | [6] 0.112 µM | [8] 0.155 µM

CC(C)(C)CC(C)(C)c1ccc(O)c(Cc2ccc(Cl)cc2Cl)c1
inactive: [8]
active: [1] 23 µM | [2] 35.4 µM | [3] 20.1 µM | [4] 30.9 µM | [5] 10.9 µM | [6] 28.1 µM | [7] 13.8 µM
